# Out of some 330,000 compounds screened, about 7,700 (2.3%) were called active. Where a call stands in place of a potency, no number is given. Inconclusive results (about 26%) are left out. The call rests on the fitted dose curve; in most records, active means well fitted inhibition curve with a large enough effect; inconclusive means small, poorly fitted or top-dose-only effect, or effect the other way; inactive means flat fitted curve, though single readings scatter. Only a selection was taken, and actives are over-represented in it overall.
# Assay: qHTS screen for small molecules that inhibit ELG1-dependent DNA repair in human embryonic kidney (HEK293T) cells expressing luciferase-tagged ELG1; further: nearly all actives have a fitted effect of over 55% in size
# Conditions: HEK293T ELG1-luciferase reporter, luminescence, 16 h, DNA damage induced by 5-fluorouridine; series mostly up to 46.1 µM
# In short: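 Reporter activity after DNA damage by 5-fluorouridine is monitored. Compound-treated cells incubate 16 hr at 37 °C, then ONE-Glo is added for 30 min before luminescence reading.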
# Potency means the concentration at half of the fitted maximal effect.
row,Structure (SMILES),Potency
1,CCC(C)(C)n1nnnc1C(c1cccs1)N1CCN(Cc2ccccc2)CC1 (configuration not stated),inactive
2,COc1ccc(C(=O)OCC(=O)c2ccc(C)c(S(=O)(=O)N3CCOCC3)c2)cc1OC,10.3 µM (active)
3,COc1cc(/C=N/NC(=O)c2cccnc2)ccc1OC(=O)c1cccc(Br)c1,inactive
4,Cc1ccc2c(c1)c1ncn(Cc3ccc(F)cc3)c(=O)c1n2C,inactive
5,COc1ccc2oc(=O)cc(CN3CCOCC3)c2c1,inactive
6,Cc1ccc(S(=O)(=O)N(Cc2ccccc2)c2ccccn2)cc1[N+](=O)[O-],inactive
7,CC(C(=O)c1ccc(-c2ccccc2)cc1)[n+]1cccc(Br)c1 (configuration not stated),inactive
8,COc1ccc(NC(=S)NCc2cccs2)c(OC)c1,inactive
9,Cc1onc(-c2ccc(Cl)cc2)c1-c1ccnn1S(=O)(=O)c1ccc(Cl)cc1,14.6 µM (active)
10,OC(CNCCc1ccc(Cl)cc1Cl)COc1ccccc1 (configuration not stated),inactive
11,CCOC(=O)C1CCCN(C(=O)CSc2nnc3nc(C)cc(C)n23)C1 (configuration not stated),inactive
12,COc1cc(NC(=O)C2=CC(c3ccco3)=NS(=O)(=O)N2C)cc(OC)c1OC,inactive
13,Cc1ccc(C)c(S(=O)(=O)N2CCN(CC(=O)Nc3ccc([N+](=O)[O-])cc3)CC2)c1,14.6 µM (active)
14,CSc1nc(C)cc(SC(C(C)=O)C(=O)Nc2ccccc2)n1 (configuration not stated),inactive
15,Cc1ccccc1NC(=S)NC(=O)Cc1ccc(Cl)cc1,inactive
16,COc1ccc(-c2nn(-c3ccccc3)cc2/C=N/Nc2ccccn2)cc1OC,14.6 µM (active)
17,CN(CC(=O)Nc1ccc(F)cc1)CC(=O)N1CCCCC1,inactive
18,Cc1ccc(S(=O)(=O)NC[C@H]2O[C@@H](n3cnc4c(N)ncnc43)[C@H](O)[C@@H]2O)s1,inactive
19,CCOC(=O)[C@@H]1[C@H]2COc3ccc(Br)cc3[C@H]2N2C(=O)N(c3ccc(C)cc3)C(=O)[C@@]12C,inactive
20,Cc1cc(C)c(S(=O)(=O)N2CCCC2CNC(=O)c2ccc3c(c2)OCO3)c(C)c1 (configuration not stated),inactive
21,COc1ccc(CNC(=O)COC(=O)c2sccc2C)cc1OC,inactive
22,O=C(CN1C(=O)NC2(CCOc3ccccc32)C1=O)Nc1cccc([N+](=O)[O-])c1 (configuration not stated),inactive
23,CCC1=Nc2cc(C(=O)NCCN3CCCC3)ccc2Sc2ccc(C)cc21,inactive

row,Structure (SMILES),Potency
1,O=C(Nc1ccncc1)c1ccc(Cl)c([N+](=O)[O-])c1,inactive
2,CCN1CCN(c2ccc(S(=O)(=O)N3CCCCC3)cc2NC(=O)c2cccc(NC(C)=O)c2)CC1,inactive
3,COc1ccc(-n2nc(C(=O)NCC(=O)Nc3cccc(C)n3)c3ccccc3c2=O)cc1,18.4 µM (active)
4,COc1ccccc1Oc1ccc(S(=O)(=O)Nc2cccnc2)cc1,inactive
5,Cn1c(CCN2CCCC2)nc2cc(NS(=O)(=O)c3ccccc3)ccc21,inactive
6,CCOc1ccc(C(=O)NCC(=O)N2CCN(c3ccc(C(F)(F)F)cn3)CC2)cc1,inactive
7,Cc1ccc2nc(NC(=O)C3CCN(S(=O)(=O)c4ccc5c(c4)oc(=O)n5C)CC3)sc2c1,10.3 µM (active)
8,COc1ccc(NC(=O)N2CCCC(c3nc(-c4ccc(F)cc4)no3)C2)cc1 (configuration not stated),inactive
9,CC(=O)N1CCOc2ccc(S(=O)(=O)N3CCN(c4cccc(C(F)(F)F)c4)CC3)cc21,inactive
10,COc1cccc(CNC(=O)CN2C(=O)NC(Cc3ccccc3)(c3ccccc3)C2=O)c1 (configuration not stated),inactive
11,N#C/C(=C(/O)COc1cccc2ccccc12)c1nc2ccccc2[nH]1,inactive
12,COc1cc(NC(=O)C2=CC(c3ccc(C)cc3)=NS(=O)(=O)N2C)cc(OC)c1OC,13 µM (active)
13,Cc1ccc(N(Cc2ccc(C(=O)Nc3ccccc3C(=O)NCc3ccco3)cc2)S(C)(=O)=O)cc1C,4.61 µM (active)
14,CN(C)CCCN(C(=O)COc1ccccc1)c1nc2c(Cl)cccc2s1,inactive
15,COc1ccc(C(=O)O)cc1S(=O)(=O)NC1CCN(Cc2ccccc2)CC1,inactive
16,CN(C)c1cc[n+](Cc2ccccc2)cc1,8.2 µM (active)
17,COc1ccc(S(=O)(=O)N(C)C[C@H]2Oc3c(NC(=O)Nc4ccc5c(c4)OCO5)cccc3C(=O)N([C@H](C)CO)C[C@@H]2C)cc1,11.6 µM (active)
18,O=[N+]([O-])c1ccc(N2CCN(c3ccc(O)cc3)CC2)c(Cl)c1,23.1 µM (active)
19,CC1Cc2ccccc2N1S(=O)(=O)c1cccc(C(=O)NCC(c2ccco2)N2CCCC2)c1 (configuration not stated),inactive
20,CSc1cccc(NC(=O)CN2C(=O)COc3ccc(S(=O)(=O)N4CCOCC4)cc32)c1,inactive
21,Cc1ccc(C)c(N2CCN(C(=O)CCc3nc4ccccc4[nH]3)CC2)c1,inactive
22,CC1CN(S(=O)(=O)c2ccc(C(=O)NN3CCN(C)CC3)cc2)CC(C)O1 (configuration not stated),inactive
23,Cc1cccn2c(CNCC(C)Oc3cccnc3)c(C(=O)N3CCOCC3)nc12 (configuration not stated),inactive

row,Structure (SMILES),Potency
1,CCCc1nc2c([nH]1)C(c1cccnc1)C(C#N)=C(N)O2 (configuration not stated),inactive
2,CC1=NN(Cc2ccccc2)C(=O)/C1=C/c1ccc(N(C)C)cc1,inactive
3,CC1CCCCC1NC(=O)Cn1cnc2c1c(=O)n(C)c(=O)n2C (configuration not stated),inactive
4,Brc1ccc2c(c1)[C@H]1OCC[C@H]1[C@@H](c1cccs1)N2,20.6 µM (active)
5,CN1CCN(Cc2nc3c(c(=O)n(C)c(=O)n3C)n2Cc2cccc3ccccc23)CC1,inactive
6,CNS(=O)(=O)c1cccc(C(=O)OCC(=O)N2c3ccccc3NC(=O)C2(C)C)c1,inactive
7,CCc1cc2c(NC3CCCC3)ncnc2s1,inactive
8,O=C(CN1CCN(c2ccccn2)CC1)Nc1ccc(Br)cc1,inactive
9,COc1cccc(CN(C)C(=O)CC23CC4CC(CC(C4)C2)C3)c1OC,inactive
10,CCN(CC(=O)NC(C)C)C(=O)c1cc(S(=O)(=O)N2CCCCC2)ccc1N1CCCCC1,inactive
11,O=C(Nc1ccccc1Cl)/C(Cl)=C(\Cl)S(=O)c1ccccc1 (configuration not stated),9.2 µM (active)
12,Cc1ccc2nc(SCC(=O)N3CC(C)OC(C)C3)nc(=O)n2c1 (configuration not stated),inactive
13,O=C(CSc1nc2nccnc2c(=O)n1Cc1cccs1)Nc1ccccc1F,inactive
14,COc1ccc(CNC(=O)C[C@H]2C[C@H](C(=O)N3CCOCC3)[C@@]3(C)c4[nH]c5cc(CCC(=O)N(C)C)ccc5c4CCN3C2=O)cc1OC,inactive
15,COc1ccc(NC(=O)c2cccc(NC(=O)c3ccco3)c2)c(OC)c1,18.4 µM (active)
16,CC(C)(C)c1ccc(C(=O)N2CCN(CCNC(=O)C(=O)Nc3ccc(F)cc3)CC2)cc1,inactive
17,Cc1nc(SCC(=O)NC2CCCCC2C)c(C#N)c(C)c1C (configuration not stated),inactive
18,COc1ccc(S(=O)(=O)N2CCCCC2)cc1NC(=O)COc1ccccc1,inactive
19,NC(=O)C1CCN(C(=O)c2cn(-c3ccccc3)nc2-c2cccnc2)CC1,inactive
20,O=C(CC(=O)Nc1ccc(Cl)c(Cl)c1)N/N=C/c1ccc(O)cc1,inactive
21,Cc1cc(C)c(S(=O)(=O)n2cc(C(C)C(N)C(=O)O)c3ccccc32)c(C)c1 (configuration not stated),inactive

# Reference: PubChem BioAssay AID504467 (National Center for Advancing Translational Sciences (NCATS), 2011)
